The structures appear in SMILES notation. Inconclusive results are not listed. Unmarked numbers belong to inactive results. The source made the active and inactive calls. Calls come from the whole dose curve; as a rule, active = well fitted cell-killing curve with a large enough effect; inconclusive = small, poorly fitted or top-dose-only effect, or effect the other way; inactive = no such curve, though single readings can be large or run the other way.
Potency is the fitted concentration of half-maximal effect.

The experiment in a line: Quantitative High-Throughput drug screen in 47 multiple myeloma cell lines against the NCATS MIPE library collection: KMS27_JCRB cell viability assay (AID 1918970). Note: nearly all actives have a fitted effect of over 30% in size. As to conditions: KMS27 myeloma cells, CellTiter-Glo ATP viability, 48 h; series mostly up to 45.8 µM; viability (% of DMSO): at the top concentration. The gist of the method:
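Myeloma cells (500 per well) were exposed to MIPE 4.0 compounds for 48 h at 37 °C, 5% CO2; viability was read as ATP luminescence with CellTiter-Glo, normalized to DMSO-only (100%) and media-only (0%) wells.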
Background: Cellular ATP, detected with luciferase, serves as a proxy for viable cell number.
As for `c1ccc2c(CN3CCNCC3)cccc2c1`, the “viability (% of DMSO)” value was 77.6%. For `CSCC[C@@H](NC(=O)[C@@H](Cc1ccccc1)NC(=O)CNC(=O)CNC(=O)[C@@H](N)Cc1ccc(O)cc1)C(=O)O`, the “viability (% of DMSO)” value is 124%.

In the case of `COCC1(CO)C(=O)C2CCN1CC2` (stereo unspecified), the Potency is 4180 nM (active). Consider `CCNC(=O)C[C@@H]1N=C(c2ccc(Cl)cc2)c2cc(OC)ccc2-n2c(C)nnc21`, for which the Potency was 469 nM (active). For `COc1cccc2c1[C@]13CCN(CC4CC4)[C@H](C2)[C@]1(OC)CCC(=O)C3`, the “viability (% of DMSO)” value was 115%. In the case of `CN1CCN(c2ccc([N+](=O)[O-])c3no[n+]([O-])c23)CC1`, the Potency is 20900 nM (active).

As for `CCc1c(C(=O)C(N)=O)c2c(OCC(=O)O)cccc2n1Cc1ccccc1`, the “viability (% of DMSO)” value was 140%. On to `Cc1ccccc1-n1c(Cn2ncc3c(N)ncnc32)nc2cccc(C)c2c1=O`, for which the Potency was 23.5 nM (active). With `CCOC(=O)c1cncn1[C@H](C)c1ccccc1`, the “viability (% of DMSO)” value was 101%. Regarding `COc1ccc(C(=O)c2c(C)n(CCN3CCOCC3)c3cc(I)ccc23)cc1`, the Potency was 13200 nM (active). Consider `O=[N+]([O-])c1ncc[nH]1`, for which the “viability (% of DMSO)” value was 120%.

`CC1=C(O)C(=O)C=C2C1=CC=C1[C@@]2(C)CC[C@@]2(C)[C@@H]3C[C@](C)(C(=O)O)CC[C@]3(C)CC[C@]12C`: the Potency is 1870 nM (active). The same measure, in the same setting: then `CC(C)N[C@@H]1CCn2c(=O)[nH]c3cccc(c32)[C@@H]1O`, with 833 nM (active); and `COc1ccc2c(c1)CN(C)CC2c1ccc(Cl)c(Cl)c1` (stereo unspecified), with 16600 nM (active). In the case of `CC[C@@]1(O)C(=O)OCc2c1cc1n(c2=O)Cc2cc3ccccc3nc2-1`, the Potency is 16.6 nM (active). Consider `CC[C@@H]1[C@@H](C)O[C@@](O)([C@@H](C)[C@H](O)[C@H](C)[C@H]2OC(=O)C=CC=C[C@@H](C)[C@@H]([C@@H](C)[C@@H](O)[C@H](C)[C@@]3(O)C[C@H](O[C@H]4C[C@H](O)[C@H](O)[C@H](C)O4)[C@H](CC)[C@@H](C)O3)OC(=O)C=CC=C[C@@H]2C)C[C@H]1O[C@H]1C[C@H](O)[C@H](O)[C@H](C)O1`, for which the Potency is 264 nM (active).

The values above are taken from PubChem BioAssay (NCATS).
